Measured values reported in PubChem BioAssay (NCI).
“And” between values parts separate entries of the source, which are not always exact repeats. Equal values may be shown once. The panel holds about 79,000 compounds, 15% with a hit somewhere; the sample as a whole holds those more often. Some structures have more than one record in an assay (separate samples or runs), and their calls can disagree. The source made the active and inactive calls. Rule as the data show it: active = growth inhibition above about 70%; inactive = the rest.

How the values were obtained:
[1] = NCI Yeast Anticancer Drug Screen. Data for the rad50 strain (AID 155);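 also: 0% = growth of vehicle-only cultures of the same strain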; conditions: S. cerevisiae rad50 strain growth inhibition, stronger effect = higher value
Method in brief: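 Relative growth inhibition (compound vs vehicle) was measured in yeast with a defined repair-gene alteration.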

[2] = NCI Yeast Anticancer Drug Screen. Data for the mec2-1 strain (AID 157); conditions: S. cerevisiae mec2-1 strain, stronger effect = higher value
Method in brief: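 mec2-1 yeast strain, carrying an alteration in DNA damage repair or cell cycle control, was exposed to compounds; growth inhibition was measured relative to vehicle-treated controls.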

[3] = NCI Yeast Anticancer Drug Screen. Data for the sgs1 mgt1 strain (AID 161);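 also: 0% = growth of cultures given vehicle only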; conditions: S. cerevisiae sgs1 mgt1 strain, stronger effect = higher value
Method in brief: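 Compounds are added to genetically altered yeast, and growth is compared with cultures given vehicle alone to give percent inhibition.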

[4] = NCI Yeast Anticancer Drug Screen. Data for the cln2 rad14 strain (AID 165);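 also: 0% = growth equal to vehicle treated cultures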; conditions: S. cerevisiae cln2 rad14 strain, stronger effect = higher value
Method in brief: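 Yeast carrying cln2 and rad14 alterations (cell cycle control and DNA damage repair) were exposed to compounds. Growth inhibition was measured against vehicle-treated controls.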

[5] = NCI Yeast Anticancer Drug Screen. Data for the bub3 strain (AID 167); conditions: S. cerevisiae bub3 mutant strain, stronger effect = higher value
Method in brief: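 Screening used yeast with an engineered genetic alteration affecting cell cycle control. Compound-exposed cultures were compared with vehicle cultures, and reduced growth was taken as inhibition.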

[6] = NCI Yeast Anticancer Drug Screen. Data for the mlh1 rad18 strain (AID 175); conditions: S. cerevisiae mlh1 rad18 strain growth inhibition, stronger effect = higher value
Method in brief: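 Growth inhibition of the yeast strain was measured after compound exposure and expressed relative to vehicle-treated controls. The strain carries defined defects in DNA damage repair.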

[7] = at 5.0 µM (retest, dose inferred, filed as 0.5)
[8] = at 50.0 µM (retest, dose inferred, filed as 5.0)

Measured: growth inhibition

CCC(C)c1cc([N+](=O)[O-])cc([N+](=O)[O-])c1O (configuration not stated)
active: [1]; at 50.0 µM 79% | [3]; at 50.0 µM 86% | [5]; at 50.0 µM 80.1% | [6]; at 50.0 µM 85.5%
inactive: [1]; [7] -137% | [1]; [8] 39% | [2]; [7] -31% | [2]; [8] 24% | [2]; at 50.0 µM 66.2% | [3]; [7] -50% | [3]; [8] 60% | [4]; [7] -9% | [4]; [8] 44% | [4]; at 50.0 µM 69.9% | [5]; [7] -58% | [5]; [8] 19% | [6]; [7] -123% | [6]; [8] 40%

O=C1C=C(Cl)C(=O)C=C1Cl
active: [1]; [8] 99% | [1]; at 50.0 µM 99.2% | [2]; [8] 100% | [2]; at 50.0 µM 99.5% | [3]; [8] 99% | [3]; at 50.0 µM 99.5% | [4]; [8] 91% | [4]; at 50.0 µM 86.7% | [5]; [8] 99% | [5]; at 50.0 µM 99.3% | [6]; [8] 99% | [6]; at 50.0 µM 99.3%
inactive: [1]; [7] 17% | [2]; [7] 13% | [3]; [7] 10% | [4]; [7] 5% | [5]; [7] 5% | [6]; [7] 11%

S=c1[nH]c2ccccc2s1
4.95% (inactive) and 71.9% (active): [6]; at 50.0 µM
inactive: [1]; [7] -8% | [1]; [8] 45% | [1]; at 50.0 µM 3.25% and 53.4% | [2]; [7] -7% | [2]; [8] 52% | [2]; at 50.0 µM -22.3% and 30.1% | [3]; [7] -3% | [3]; [8] 51% | [3]; at 50.0 µM 15.8% and 62% | [4]; [7] -12% | [4]; [8] 1% | [4]; at 50.0 µM -11.1% and 11.7% | [5]; [7] -4% | [5]; [8] 29% | [5]; at 50.0 µM 8.85% and 55.8% | [6]; [7] -7% | [6]; [8] 38%

CC(=O)Nc1cccc([As+](C)(c2cccc(NC(C)=O)c2)c2cccc(NC(C)=O)c2)c1
inactive: [1]; [7] -1% | [1]; [8] 11% | [1]; at 50.0 µM 4.35% | [2]; [7] 13% | [2]; [8] 14% | [2]; at 50.0 µM -2% | [3]; [7] -14% | [3]; [8] 13% | [3]; at 50.0 µM -5.65% | [4]; [7] 18% | [4]; [8] 15% | [4]; at 50.0 µM -26% | [5]; [7] 5% | [5]; [8] 3% | [5]; at 50.0 µM 6.05% | [6]; [7] 7% | [6]; [8] 11% | [6]; at 50.0 µM 8.65%

CCOC(=O)C1C2OC(=O)C(C(=O)C2CN(CCCl)CCCl)C1C1CC=C(CC2=CCC(C3C4C(=O)OC(C(CN(CCCl)CCCl)C4=O)C3C(=O)OCC)CC2)CC1 (configuration not stated)
active: [1]; [7] 96% | [1]; [8] 97% | [2]; [7] 84% | [2]; [8] 99% | [3]; [8] 96% | [4]; [7] 93% | [4]; [8] 96% | [5]; [8] 97% | [6]; [7] 95% | [6]; [8] 98%
inactive: [1]; at 50.0 µM 53.5% | [2]; at 50.0 µM 57.2% | [3]; [7] 68% | [3]; at 50.0 µM 57.1% | [4]; at 50.0 µM 54.1% | [5]; [7] 49% | [5]; at 50.0 µM 49.5% | [6]; at 50.0 µM 65.3%

CN1CCN(c2ccc([N+](=O)[O-])c3no[n+]([O-])c23)CC1
inactive: [5]; [7] 45% and 65%
active: [1]; [7] 96% and 97% | [1]; [8] 99% | [1]; at 50.0 µM 99.2% and 89.8% | [2]; [8] 99% | [2]; at 50.0 µM 97.5% and 93% | [3]; [7] 82% and 93% | [3]; [8] 99% | [3]; at 50.0 µM 98.8% and 91.3% | [4]; [8] 97% and 98% | [4]; at 50.0 µM 92.7% and 84.6% | [5]; [8] 99% and 97% | [5]; at 50.0 µM 98.2% and 91.5% | [6]; [7] 94% and 97% | [6]; [8] 99% | [6]; at 50.0 µM 94.2% and 90.2%
72% (active) and 46% (inactive): [4]; [7]
52% (inactive) and 81% (active): [2]; [7]

CNC1=C(C)C(=O)C2=C(C1=O)C(COC(N)=O)C1(O)C3C(CN21)N3C (configuration not stated)
active: [1]; [8] 83% | [1]; at 50.0 µM 72% | [2]; [8] 90% | [2]; at 50.0 µM 74.9% | [3]; [8] 78% | [4]; [8] 84% | [6]; [8] 95% | [6]; at 50.0 µM 83%
inactive: [1]; [7] 13% | [2]; [7] 20% | [3]; [7] 19% | [3]; at 50.0 µM 69.8% | [4]; [7] 9% | [4]; at 50.0 µM 61.4% | [5]; [7] 3% | [5]; [8] 59% | [5]; at 50.0 µM 52.2% | [6]; [7] 47%

CCOP(=O)(OCC)/C(C#N)=C/c1cccc(Cl)c1
active: [1]; [8] 94% | [1]; at 50.0 µM 90.5% | [2]; [8] 96% | [2]; at 50.0 µM 91.8% | [3]; [8] 94% | [3]; at 50.0 µM 90.8% | [4]; [8] 94% | [4]; at 50.0 µM 88.2% | [5]; [8] 96% | [5]; at 50.0 µM 89.8% | [6]; [8] 96% | [6]; at 50.0 µM 89.3%
inactive: [1]; [7] 1% | [2]; [7] -1% | [3]; [7] 5% | [4]; [7] 14% | [5]; [7] -6% | [6]; [7] 6%

CCC1(C2=CCCCC2)C(=O)NC(=S)NC1=O
inactive: [1]; [7] -101% | [1]; [8] 62% | [1]; at 50.0 µM 8.05% and 60.1% | [2]; [7] -11% | [2]; at 50.0 µM -3.9% and 5.6% | [3]; [7] 22% | [3]; at 50.0 µM 0.6% and 51.5% | [4]; [7] -14% | [4]; [8] 62% | [4]; at 50.0 µM -32.4% and -0.6% | [5]; [7] 4% | [5]; [8] 62% | [5]; at 50.0 µM 6.05% and 34.2% | [6]; [7] 0%
25.5% (inactive) and 85% (active): [6]; at 50.0 µM
active: [2]; [8] 76% | [3]; [8] 77% | [6]; [8] 79%
